Assay [1] in a line: Cell Viability - LYMP2-001 (AID 921). Note: series mostly up to about 92 µM; nearly all actives have a fitted effect of over 70% in size. Summed up:
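CellTiter-Glo luminescence (intracellular ATP) after 24 hr compound exposure at 37 C, 2500 lymphoblastoid cells/well in complete medium. AC50 fitted with standard Hill equation; tetraoctylammonium bromide positive control.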

Assay [2] is described as follows: Confirmation and Secondary Assay for Modulators of Hemoglobin Beta Chain Splicing at IVS2 705 locus (AID 930).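 Note: HeLa cells stably expressing the EGFP-705 splicing reporter; GFP fluorescence per well restored by corrected splicing of the IVS2-705 intron in EGFP; series mostly up to about 46 µM.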 Summed up:
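Splice-correction reporter: EGFP cDNA split by beta-globin intron 2 bearing the 705 mutation, stably in HeLa. Compound incubation 2 days, 37C; fluorescent objects 5-250 µm summed per well.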

Assay [3] deals with Muscarinic acetylcholine receptor M1 (Rattus norvegicus) (UniProt P08482). As to the kind of experiment: qHTS Assay for Antagonists of Acetylcholine Muscarinic M1 Receptor: Measurement of IP-One Response (AID 944). Note: nearly all actives have a fitted effect of over 75% in size. Note: potency is the fitted concentration of half-maximal effect. Summed up: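 Steps: plate transfected CHO-M1 cells overnight; add test compound, 10 min; add carbachol (200 nM, EC80) in stimulation buffer with LiCl; incubate 30 min; add labelled IP1 tracer and anti-IP1 antibody in lysis buffer; read HTRF after 10 min.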
On the technique in general: In qHTS, concentration-response curves come from the screen itself.

Assay [4] concerns the target Pyruvate kinase (Leishmania mexicana) (UniProt Q27686). As to the kind of experiment: qHTS Validation Assay for Inhibitors of Leishmania Mexicana Pyruvate Kinase (AID 945). Note: potency is the fitted concentration of half-maximal effect. Put shortly: (§1)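 The enzyme is a highly purified E451W mutant of LmPYK used at 0.2 nM. It converts 0.5 mM PEP and 0.1 mM ADP over 1 h at room temperature; product ATP is quantified by luciferase luminescence relative to DMSO controls.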

Assay [5] in a line: MultiTox-Fluor Cytotoxicity Assay - LYMP1-001 - Dead Cells (AID 946).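 Note: cells exposed to compound for 16 h.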 Put shortly: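 Seed 2500 LYMP1-001 cells/well, incubate 5 hr at 37 C; add compound, 16 hr at 37 C; add MultiTox-Fluor reagent, 60 min RT; read dead-cell fluorescence Ex/Em=485/520. Normalize to DMSO and 15 uM tetraoctylammonium bromide.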
Assay [6] in a line: MultiTox-Fluor Cytotoxicity Assay - LYMP1-001 - Live Cells (AID 947).
Assay [7] in a line: Cell Viability - LYMP1-002 - Assay at 16 hr (AID 948). Put shortly: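 LYMP1-002 human lymphoblastoid cells, 2500/well; 5 hr 37 C; cpd 16 hr 37 C; CellTiter-Glo 30 min RT; luminescence (ATP). Concentration-response, Hill-fit AC50. Pos ctrl tetraoctylammonium bromide.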
Assay [8] is described as follows: MultiTox-Fluor Cytotoxicity Assay - LYMP1-002 - Live Cells (AID 955).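 Note: cells exposed to compound for 16 hours.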 Put shortly: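 Cytotoxicity in the human lymphoblastoid line LYMP1-002 is measured as loss of live-cell protease activity after 16 h treatment in complete culture medium. AC50 is derived from Hill-equation fits of qHTS concentration-response data.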
A short description of assay [9]: MultiTox-Fluor Cytotoxicity Assay - LYMP1-002 - Dead Cells (AID 960).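 Note: cells exposed to compound for 16 h at 37 °C; nearly all actives have a fitted effect of over 60% in size.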 Put shortly: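 Acute cytotoxicity in a human lymphoblastoid line is scored as rising dead-cell protease signal after 16 hr exposure at 37 C, measured fluorometrically (485/520).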
The nature of assay [10]: MultiTox-Fluor Cytotoxicity Assay - LYMP1-003 - Dead Cells (AID 961).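 Note: cells exposed to compound for 16 h at 37 °C; nearly all actives have a fitted effect of over 70% in size.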 Summed up:
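LYMP1-003 lymphoblastoid, 2500 cells/well, 5 hr settle then 16 hr cpd at 37 C; MultiTox-Fluor reagent 60 min RT; Ex/Em 485/520 dead-cell signal; norm. DMSO = 0%, 15 uM tetraoctylammonium bromide = 100%; Hill AC50.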

Assay [11] can be described thus: MultiTox-Fluor Cytotoxicity Assay - LYMP1-003 - Live Cells (AID 962).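 Note: cells exposed to compound for 16 hours at 37 °C; cytotoxic hits lower the live-cell protease signal.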 Put shortly:
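Cells plated at 2500 per well and incubated 5 hr; compounds added and incubated 16 hr at 37 C; MultiTox-Fluor reagent added for 60 min at room temperature; fluorescence of liberated AFC measured at 405/510 nm.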

The nature of assay [12]: Cell Viability - LYMP1-003 - Assay at 24 hr (AID 963). Summed up: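 Acute toxicity in LYMP1-003 lymphoblastoid cells: 24 hr compound treatment at 37 C, ATP measured with CellTiter-Glo after 30 min at room temperature. AC50 derived by fitting the Hill equation to qHTS titrations.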
Assay [13] is described as follows: Cell Viability - LYMP2-005 (AID 967). Note: series mostly up to about 92 µM. Put shortly: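 Steps: seed 2500 LYMP2-005 cells/well, incubate 5 h at 37 C, add compound, incubate 24 h at 37 C, add CellTiter-Glo, wait 30 min at RT, read luminescence. Concentration-response data fitted to Hill equation for AC50.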
A short description of assay [14]: Cell Viability - LYMP2-009 (AID 968). Note: series mostly up to about 92 µM; nearly all actives have a fitted effect of over 55% in size.
Assay [15] can be described thus: Cell Viability - LYMP2-011 (AID 969). Note: nearly all actives have a fitted effect of over 60% in size. Put shortly: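 Acute toxicity is scored as a concentration-dependent drop in intracellular ATP of a human lymphoblastoid line after 24 hr treatment. Values are AC50s modeled with the Hill equation.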
Assay [16] can be described thus: Cell Viability - LYMP2-013 (AID 970). Note: series mostly up to about 92 µM; nearly all actives have a fitted effect of over 55% in size. Summed up:
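Acute toxicity was measured in human lymphoblastoid cells (2500/well) exposed to compound titrations for 24 hr, with ATP luminescence (CellTiter-Glo) as read-out and AC50 fitted by Hill equation.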

A short description of assay [17]: Cell Viability - LYMP2-015 (AID 971). Note: nearly all actives have a fitted effect of over 55% in size. Summed up:
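Acute toxicity was scored as a concentration-dependent drop in intracellular ATP in lymphoblastoid cells after 24 hr compound exposure in complete medium. Detection used CellTiter-Glo luciferase luminescence.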

Assay [18] concerns the target Pyruvate kinase PKM (Homo sapiens) (UniProt P14618). As to the kind of experiment: qHTS Assay for Activators of Human Muscle Pyruvate Kinase (AID 954; active = well fitted curve in the direction sought with a large enough effect, not every such curve was filed as active). Summed up: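 Reaction: 0.1 nM purified PKM2 with 0.5 mM phosphoenolpyruvate and 0.1 mM ADP, room temperature, 1 h. Readout: luciferase-based ATP luminescence after stop reagent. Activators judged against a 0.3 nM enzyme column.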

The target is the same in assay [19]. In words: qHTS Assay for Inhibitors of Human Muscle Pyruvate Kinase (AID 958). Particulars: purified human PKM enzyme activity. Put shortly: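 Purified human PKM2 (0.1 nM) with 0.5 mM PEP (Km) and 0.1 mM ADP in 50 mM imidazole pH 7.2, KCl, MgCl2, 1 h at room temperature; ATP formed read by coupled luciferase luminescence. Normalized to no-enzyme/110 uM thiadiazolimine inhibition; 0.3 nM enzyme column for activation.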

Assay [20] deals with Pyruvate kinase (Leishmania mexicana) (UniProt Q27686). In words: qHTS Validation Assay for Activators of Leishmania Mexicana Pyruvate Kinase (AID 959). Summed up:
as §1

Inconclusive results are not listed. Entries that show only a call come without a potency. The source made the active and inactive calls. Unless noted, calls come from the whole dose curve; as a rule, active = well fitted curve in the direction sought with a large enough effect; inconclusive = small, poorly fitted or top-dose-only effect, or another doubt; inactive = no such curve, though single readings can be large; an effect the other way counts as inactive or inconclusive.

Chain of Pyruvate kinase PKM (Homo sapiens) (P14618 whole entry, looked up): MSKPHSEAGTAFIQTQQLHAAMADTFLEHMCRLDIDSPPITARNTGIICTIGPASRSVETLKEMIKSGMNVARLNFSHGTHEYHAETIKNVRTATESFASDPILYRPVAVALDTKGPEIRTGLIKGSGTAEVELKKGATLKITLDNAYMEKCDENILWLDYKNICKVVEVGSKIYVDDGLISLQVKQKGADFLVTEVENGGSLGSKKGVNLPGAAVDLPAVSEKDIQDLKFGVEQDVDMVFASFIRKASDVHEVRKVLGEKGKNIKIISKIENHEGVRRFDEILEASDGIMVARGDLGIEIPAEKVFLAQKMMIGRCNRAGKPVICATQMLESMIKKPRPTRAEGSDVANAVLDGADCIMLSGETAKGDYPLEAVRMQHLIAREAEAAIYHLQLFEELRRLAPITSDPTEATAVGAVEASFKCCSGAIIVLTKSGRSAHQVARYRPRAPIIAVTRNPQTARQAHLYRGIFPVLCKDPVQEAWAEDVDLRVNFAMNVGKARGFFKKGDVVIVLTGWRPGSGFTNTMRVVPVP
Chain of Muscarinic acetylcholine receptor M1 (Rattus norvegicus) (P08482 whole entry, looked up): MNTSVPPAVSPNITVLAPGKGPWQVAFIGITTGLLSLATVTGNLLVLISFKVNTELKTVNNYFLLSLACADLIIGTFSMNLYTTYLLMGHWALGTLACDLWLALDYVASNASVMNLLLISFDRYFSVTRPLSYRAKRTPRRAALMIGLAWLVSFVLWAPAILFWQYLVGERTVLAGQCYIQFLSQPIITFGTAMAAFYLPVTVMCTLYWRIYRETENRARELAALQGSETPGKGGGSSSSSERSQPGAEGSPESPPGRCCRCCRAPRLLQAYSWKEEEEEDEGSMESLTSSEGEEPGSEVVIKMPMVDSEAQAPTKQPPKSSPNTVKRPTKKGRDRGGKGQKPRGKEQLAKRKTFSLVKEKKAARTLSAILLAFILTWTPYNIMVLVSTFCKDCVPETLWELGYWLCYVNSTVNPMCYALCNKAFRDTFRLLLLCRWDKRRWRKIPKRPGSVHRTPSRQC
Chain of Pyruvate kinase (Leishmania mexicana) (Q27686 2-499 E452W): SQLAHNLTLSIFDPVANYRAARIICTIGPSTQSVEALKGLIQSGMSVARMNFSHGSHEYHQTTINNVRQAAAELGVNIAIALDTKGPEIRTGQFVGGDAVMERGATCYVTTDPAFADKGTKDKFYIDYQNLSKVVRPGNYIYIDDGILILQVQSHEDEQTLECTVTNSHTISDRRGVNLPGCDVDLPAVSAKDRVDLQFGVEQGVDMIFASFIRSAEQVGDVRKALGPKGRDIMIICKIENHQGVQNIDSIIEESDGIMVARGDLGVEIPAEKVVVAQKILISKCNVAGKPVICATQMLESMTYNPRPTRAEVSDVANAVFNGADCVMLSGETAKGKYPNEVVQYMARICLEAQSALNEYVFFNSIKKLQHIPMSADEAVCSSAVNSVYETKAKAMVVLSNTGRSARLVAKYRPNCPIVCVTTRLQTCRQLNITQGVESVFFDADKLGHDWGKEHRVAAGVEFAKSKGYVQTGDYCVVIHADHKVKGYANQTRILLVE

Take `COc1cc(Cc2cnc(N)nc2N)cc(OC)c1OC`: the call in [1], in assay [2], in assay [5], in assay [6], in [7] and in assay [8] was inactive. In addition, the compound was classed as inactive in [11], in assay [12], in assay [15], in assay [16] and in assay [17]. The Potency entry in [3], in assay [4], in [9], in assay [10], in [13] and in assay [14] was “inactive” in each case.

For `CCCCCN(CCCCC)C(=O)C(CCC(=O)O)NC(=O)c1ccc(Cl)c(Cl)c1` (centres undefined), in [2], the call was inactive.

As to `Nc1c2c(nc3ccccc13)CCCC2O` (centres undefined), the compound was classed as inactive in [2].

With `CC(C)(Oc1ccc(CCNC(=O)c2ccc(Cl)cc2)cc1)C(=O)O`, the compound was called inactive in assay [2].

Regarding `CCCC(C(=O)OCCN(CC)CC)(c1ccccc1)c1ccccc1`, the compound was classed as inactive in [2]. Besides, in [3], the Potency is 11.2 µM (active). Besides, the Potency result in assay [4] is “inactive”.

Consider `Fc1ccc(C(c2ccc(F)cc2)N2CCN(C/C=C/c3ccccc3)CC2)cc1`, for which, in assay [2], the compound was called inactive.

Regarding `CN(C)CCOC(=O)COc1ccc(Cl)cc1`, in assay [2], the outcome was inactive. Moreover, the Potency result in [3] and in assay [4] was “inactive” each time.

On to `OC(CCN1CCCCC1)(c1ccccc1)C1CCCCC1` (centres undefined), for which, in assay [2], the compound was called inactive.

Consider `N[C@@H](COP(=O)(O)O)C(=O)O`, for which the Potency entry in assay [3] and in assay [4] was “inactive” throughout.

Take `CC[N+](C)(C)c1cccc(O)c1`: the compound was classed as inactive in assay [2]. In assay [4], the Potency result is “inactive”.

With `CC(C)[N+](C)(CCOC(=O)C1c2ccccc2Oc2ccccc21)C(C)C`, the result in assay [2] and in assay [18] was inactive. In [3], the Potency was 0.001 µM (active). Moreover, the Potency entry in assay [4] was “inactive”.

Consider `CCN(CC)CCOCCOC(=O)C1(c2ccccc2)CCCC1`, for which the outcome in [2] and in [18] was inactive. In addition, in assay [4], the Potency result was “inactive”.

Regarding `CCNC(=O)N1CCN(CCCC(c2ccc(F)cc2)c2ccc(F)cc2)CC1`, in [3], the Potency was 17.8 µM (active). In addition, the Potency entry in assay [4] is “inactive”.

Consider `CC1=NS(=O)(=O)c2cc(Cl)ccc2N1`, for which the result in assay [2] and in assay [18] was inactive. For the same compound, the Potency result in assay [4] is “inactive”.

For `Cc1nc2c([nH]1)c(=O)n(C)c(=O)n2Cc1ccco1`, the Potency entry in assay [3] and in assay [4] was “inactive” in each case.

On to `CCCN(CCC)CCc1cccc2c1CC(=O)N2`, for which the call in assay [2] was inactive. In assay [4], the Potency result is “inactive”.

For `C[N+](C)(C)CCOC(N)=O`, in [2], the compound was called inactive. The Potency entry in [4] was “inactive”.

As for `Cc1scc2c1N(C(=O)CN1CCN(C)CC1)c1ccccc1NC2=O`, the compound was called inactive in assay [2] and in [18]. For the same compound, the Potency in [3] is 0.0282 µM (active). The Potency result in assay [4] is “inactive”.

Regarding `CCO/C([O-])=N/c1c[n+](N2CCOCC2)no1`, in assay [2], the compound was classed as inactive. The Potency result in assay [4] is “inactive”.

For `CCn1nc(C(=O)O)c(=O)c2cc3c(cc21)OCO3`, the result in assay [2] and in assay [18] was inactive. Also, the Potency result in assay [4] is “inactive”.

`CCN(CC)CCNC(=O)c1ccc(NC(C)=O)cc1`: the compound was called inactive in assay [2]. In [4], the Potency result is “inactive”.

For `CCCCNc1ccc(C(=O)OCCN(C)C)cc1`, the call in assay [2] was inactive. The Potency entry in assay [4] is “inactive”.

Regarding `C[n+]1cc2c3c(ccc2c2ccc4cc5c(cc4c21)OCO5)OCO3`, the call in assay [2], in [18] and in [20] was inactive. The Potency in [3] was 12.6 µM (active); in [4], 10 µM (active); in [19], 10 µM (active).

Consider `CNCCCN1c2ccccc2CCc2ccccc21`, for which the compound was classed as inactive in [2]. For the same compound, the Potency entry in assay [4] is “inactive”.

For the compound `CN(C)C(=O)Oc1cccc([N+](C)(C)C)c1`, the outcome in assay [2] was inactive. In addition, the Potency entry in assay [4] is “inactive”.

Take `Cc1ccc(=O)n(-c2ccccc2)c1`: the Potency result in assay [3] and in [4] was “inactive” throughout.

Turning to `CN(C)CCCN1c2ccccc2Sc2ccccc21`, the result in assay [2] was inactive. In assay [4], the Potency result is “inactive”.

As for `CCCOc1ccccc1-c1nc2n[nH]nc2c(=O)[nH]1`, the outcome in assay [2] was inactive. For the same compound, in assay [4], the Potency entry was “inactive”.
